Experiments:
Experiment in all cases: PBM binding z-score (relative to random genomic background probes); higher = stronger binding; sequences stand for … in GC…GCGATTGACAGCGTAGAATGAAGG
[1] = system: FXR:RXRa (NR concentration 270 nM, RXRa partner concentration 90 nM)
In short: (§1)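 Custom Agilent 4×180K protein-binding microarrays carried double-stranded probes. Their 34-nt variable regions held direct-repeat seeds, single-nucleotide variants, half-site ablations and random human genomic background sequences. Arrays were incubated 1 h with ligand-free nuclear receptor dimers in PBS pH 7.4, 2% milk, 0.02% Triton X-100, 1 mM DTT, 0.2 mg/mL BSA and 0.4 mg/ml salmon testes DNA. Antibodies against each partner (one per run) detected binding, and scanned fluorescence was regression-normalized. Binding z-scores use random background probes as reference.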

[2] = system: LXRa:RXRa (NR concentration 270 nM, RXRa partner concentration 90 nM)
In short: as §1

[3] = system: LXRa homodimer (NR concentration 270 nM)
In short: as §1

[4] = system: LXRb:RXRa (NR concentration 270 nM, RXRa partner concentration 90 nM)
In short: as §1

[5] = system: LXRb homodimer (NR concentration 270 nM)
In short: as §1

[6] = system: PPARa:RXRa (NR concentration 270 nM, RXRa partner concentration 90 nM)
In short: as §1

[7] = system: PPARg:RXRa (NR concentration 180 nM, RXRa partner concentration 90 nM)
In short: as §1

[8] = system: PPARg:RXRa 270nM:90nM, anti-RXR (NR concentration 270 nM, RXRa partner concentration 90 nM)
In short: as §1

[9] = system: PPARg:RXRa 30nM:10nM, anti-RXR (NR concentration 30 nM, RXRa partner concentration 10 nM)
In short: as §1

[10] = system: PPARg:RXRa 90nM:30nM, anti-RXR (NR concentration 90 nM, RXRa partner concentration 30 nM)
In short: as §1

[11] = system: PPARg:RXRa DBDmut IVT, anti-RXR (DBD mutation: RXRa K156A/R161A, NR concentration 270 nM, RXRa partner concentration 90 nM)
In short: as §1

[12] = system: PPARg:RXRa IVT, anti-PPARg (NR concentration 270 nM, RXRa partner concentration 90 nM)
In short: as §1

[13] = system: PPARg DBDmut:RXRa IVT, anti-PPARg (DBD mutation: PPARg1 K132A/R137A, NR concentration 270 nM, RXRa partner concentration 90 nM)
In short: as §1

[14] = system: PPARg DBDmut IVT, anti-PPARg (DBD mutation: PPARg1 K132A/R137A, NR concentration 270 nM)
In short: as §1

[15] = system: PPARg homodimer (NR concentration 180 nM)
In short: as §1

[16] = system: PXR:RXRa (NR concentration 270 nM, RXRa partner concentration 90 nM)
In short: as §1

[17] = system: PXR homodimer (NR concentration 270 nM)
In short: as §1

[18] = system: RARa homodimer (NR concentration 270 nM)
In short: as §1

[19] = system: RARb:RXRa (NR concentration 270 nM, RXRa partner concentration 90 nM)
In short: as §1

[20] = system: RARa:RXR (NR concentration 270 nM, RXRa partner concentration 90 nM)
In short: as §1

Sequence	PBM binding z-score [1]	PBM binding z-score [2]	PBM binding z-score [3]	PBM binding z-score [4]	PBM binding z-score [5]	PBM binding z-score [6]	PBM binding z-score [7]	PBM binding z-score [8]	PBM binding z-score [9]	PBM binding z-score [10]	PBM binding z-score [11]	PBM binding z-score [12]	PBM binding z-score [13]	PBM binding z-score [14]	PBM binding z-score [15]	PBM binding z-score [16]	PBM binding z-score [17]	PBM binding z-score [18]	PBM binding z-score [19]	PBM binding z-score [20]
TAGCCTAGGTCATTCAGGGGCCAGAATAGAAAGC	4.69	3.94	0.569	3.21	1.34	3.9	2.33	2.29	0.331	1.44	1.69	2.95	-0.139	0.318	1.44	2.48	0.043	-0.355	4	
CGTCCAAGGTCATAGGAGGTCACTGAAGACAGAT	7.73	7.6	6.16	6.62	1.26	6.26	6.52	6.6	3.16	5.31	3.85	5.27	1.24	1.12	5.21	7.29	6.78	3.25	5.39	
AATACAGGGTCACTAGGCCCGAGTAGGTACGAAT	6.16	4.62	0.516	3.53	0.618	5.37	6.32	5.26	2.34	4.04	2.32	4.28	2.04	0.859	1.77	2.94	0.0617	0.416	4.14	
CGTCCAAGGTCAAGGTGAGTGAAAGAGACTCGAA	7.1	4.92	0.292	3.92	0.281	5.71	5.33	5.61	2.05	4.04	3.35	3.92	0.375	0.105	3.6	3.6	0.642	1.04	5.22	
CCTTACGGGTCACGGGGTTATAGCACGACGAGCG	7.63	5.25	0.321	4.81	0.272	6.37	8.37	7.11	3.95	6.75	3.39	5.93	4.69	3.61	8.52	5.66	0.491	2.14	4.72	
CGTCAAAGTTCAACTAAGGTAACTTAAAGCACGC	7.38	6.11	4.42	4.16	1.95	5.47	5.21	5.69	2.4	4.39	0.256	2.36	0.726	1.28	3.17	5.71	4.62	1.76	5.39	
CTCGAAAGGTCGAGCTCAGGTGAGTATACCAAAC	5	3.57	-0.0751	3.02	-0.142	4.73	2.39	3.54	1.14	2.04	0.787	1.71	1.15	0.22	2.06	2.86	-0.325	0.256	4.2	
CAAACTAGGTCAAAGGTCAAACTCGAGCCAACCA	8.63	7.62	6.78	7.4	3.51	7.76	14.1	11.6	13.3	13.7	8.72	9.06	5.54	4.24	5.23	7.03	2.84	3.29	5.81	8.96
ACTCGGAGGACAAAGGTCACAGCTACGCCAGTGA	5.25	5.76	3.07	4.75	0.774	5.97	9.11	7.86	6.87	8.74	1.61	4.71	0.569	-0.0483	5.62	5.5	0.867	3.36	5.12	6.75
ATCGAATGGTCGAGGTGAGTATAGAGAAAGGGAA	0.114	-0.0823	-0.329	-0.326	-0.256	0.069	0.444	-0.0117	0.061	0.091	-0.483	0.658	1.03	0.73	0.372	-0.283	0.0857	0.112	0.541	0.0342
TTACAAAGGTGAAAGGTCGTTGATGCACGCCTTG	5.91	4.66	0.507	4.08	-0.0513	6.21	9.23	8.27	8.34	8.62	3.36	5.57	1.51	1.12	2.94	5.11	0.77	0.833	4.25	
ATCGAAAGGTCGTGAGGTGTGTATACAGAAAGGC	5.39	4.05	0.0507	3.03	0.423	4.94	3.6	3.97	1.61	2.81	0.0315	2.26	1.54	0.468	2.59	3.12	-0.215	0.71	3.97	
CCTACTGGGCCAAAGGTCAGTGATTCCAATGCTC	2.78	2.95	1.1	3.34	-0.252	6.01	11.7	10.2	9.62	12.5	4.94	6.5	0.904	-0.864	4.06	3.49	0.00567	1.82	4.1	
ATCGAAAGGTCGACGAGTTGAGTATACACCGTTT	3.68	3.25	0.0436	2.75	0.676	3.98	2.27	2.77	1.17	1.91	0.59	1.57	1.03	0.857	1.26	3.23	1.84	0.451	3.7	
ACTAACAGGCCAAGGGTCACTCAAGATTAGTCCG	2.89	3.27	0.663	3.06	0.292	4.35	6.9	6.64	4.86	6.91	0.923	3.21	0.489	-0.189	3.04	3.56	0.163	1.2	3.57	
CGTCCAAGGTCAATGCTAGGTCACTGAAAGCATT	6.84	5.66	3.98	4.6	0.791	5.16	4.37	5.11	1.68	3.62	3.52	4.42	0.503	0.266	8.59	5.45	2.08	2.19	5.33	
CGTCCAAGGTCATAAGAGGTCAGTGAAGACAGAT	7.91	7.9	5.88	7.04	2.11	5.7	5.38	5.99	2.54	4.85	3.48	4.2	2.03	-0.112	7.68	7.11	7.52	4	5.47	
CGAACGAGGTCAGAACAGGACAGTGAAGGATGAT	5.64	4.06	0.279	2.95	0.317	4.97	4.86	4.15	1.32	3.02	3.38	4.26	0.826	0.461	1.39	3.87	0.676	0.667	4.4	
ATCGAAAAGTCGAAGGTGAGTATACCCACCCGAA	0.0437	-0.18	-0.293	-0.264	-0.243	0.35	0.704	0.332	0.126	0.251	-0.679	0.2	0.0254	0.527	0.0253	-0.258	-0.0858	0.291	0.417	0.357
GGAACGAGGGCAAAGGTGATAGCATCTGTCGACG	2.08	1.64	-0.402	1.23	-0.651	4.97	9.32	8.6	7.51	9.41	5.67	5.29	0.379	0.895	1.42	1.9	0.114	0.0137	2.72	
TCTCGGAGGACACGAAAGGTCAGTGCTCGACATC	2.42	3.37	3.24	2.99	-0.000616	2.99	0.746	2.29	2.43	2.19	1.47	1.67	-0.413	-0.365	3.45	3.79	0.68	1.12	4.13	4.07
CAAACTAGGTCACAGAGGTCAAACTCCGTGCGTA	7.52	6.77	8.67	6.55	2.84	6.69	10.2	8.44	7.14	8.85	8.63	8.81	2.84	2.43	5.38	6.91	12.1	3.49	5.52	7.81
CCTACAGGGCCAAAGGTCATTGATTCCAATGCTC	5.3	5.24	4.04	4.71	0.781	5.51	8.97	8.45	8.14	9.99	0.88	4.29	0.0481	-0.141	5.51	5.66	2.27	2.39	4.63	
ATATGGAGGTTAAGGGTCATTCAGGTTGGTTCGC	6.25	5.67	3.97	5.2	1.77	6	9.22	8.75	7.43	10.3	3.59	5.42	3.41	2.22	4.57	6.14	3.95	3.41	3.97	
CGAACTAGGTGATTGACAGGACAGTGAATAGTAA	0.0682	-0.0591	0.0308	-0.196	-0.394	1.81	2.2	1.57	0.548	1.06	6.28	5.92	0.852	0.609	0.553	-0.082	0.228	0.46	0.167	0.0788
CGTCCAAGGTCAGTGAGGTCAGTGAATGCCGAGT	5.29	4.25	2.06	3.89	-0.0298	4.72	3.46	4.07	0.585	2.61	3.14	3.83	-0.101	-0.804	3.15	5.76	11.8	0.545	5.51	
GCTAGTTTGTCAGTAAAAGGTCACACACCGGTCG	3.28	4.33	4.39	4.2	1.2	4.42	3.19	5.47	3.23	5.43	0.319	2.75	0.759	0.562	4.4	4.95	1.22	2.54	4.12	5.77
CAATCTAGGTCACGAAAGGTCAAAGTCGAATGAC	7.83	8.36	8	7.57	3.05	6.84	10.7	8.68	7.62	9.02	8.53	9.13	5.67	4	6.67	7.2	3.37	4.3	5.76	
CCTTACGGGTCAAGGTTATATCACGGGTGGTACG	5.41	3.89	0.787	3.34	0.134	4.99	4.26	4.7	1.6	3.52	1.74	3.78	0.607	0.522	2.64	3.63	0.951	0.89	4.15	

From the supplement of paper PMC6555819
